Experimental data reported in PubChem BioAssay (NCI).
Compounds without any hit were thinned out: in the full panel of roughly 83,000, 20% have a hit.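 For each line, cells grew in 96-well plates with the test compound present at a single concentration for 48 hours.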 Values without a mark were called inactive. The calls were made as follows: active = growth percent below 10; inactive = the rest.

tested on: MDA-MB-468 breast; assay: NCI-60 one-dose screen, 48 h (100 = growth as untreated, 0 = no growth, -100 = all killed); details: 10 µM unless noted

**Q.** With `O=C(Nc1ccc(F)cc1)c1cc2ccccc2cc1O` as the compound, how does the growth read?
**A.** 60.8%

**Q.** How did the growth turn out when `C[C@@H]1COCCN1c1cc(C2([S@](C)(=N)=O)CC2)nc(-c2ccnc3[nH]ccc23)n1` was run?
**A.** 28.3%

**Q.** For `CS(=O)(=O)Nc1cc(-c2ccc3ncc(C#N)c(N[C@H](CO)c4ccccc4)c3c2)cnc1Cl`, which growth is on record?
**A.** 14.5%

**Q.** Which growth does the source give for `CC(C1=C(CN(C(=O)Cc2cn(-c3ccccc3)nc2-c2ccc(Cl)cc2)C(C)C)Cc2ccccc21)c1ccccn1` (centres undefined) here?
**A.** 43.8%
